Source: PubChem (National Center for Advancing Translational Sciences (NCATS))
An excerpt weighted towards active compounds, which were near 1.7% of everything screened.
PTHR1 ag: PTHR1 (human) receptor agonism; hit rate 0.075% among 410,000; HEK293 GP2 PTHR1 cells, GloSensor cAMP luminescence, 1 h; Potency, µM (top dose mostly 115 µM), for inactives: at the top dose activation, most hits filed as activators; note: nearly all actives have a fitted effect of over 55% in size
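HEK-293-derived GP2 cells expressing PTHR1 and a GloSensor cAMP reporter, 3,000/well, plated overnight, given luciferin plus IBMX (each 0.5 mM as added) for 1 h at 37 °C, then compound for 1 h at 37 °C. Luminescence was read after 15 min at room temperature.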
GLP1R ag: GLP-1 receptor (human) agonism; P43220; HEK293 GLP-1R CRE-luciferase, luminescence, 4-6 h; cells express a hypersensitive GLP-1R form; Potency, µM (titrated, usually from 45.6 µM), for inactives: at the highest dose activation, usual class: activators; hit rate 0.007% among 380,000; AID 624172; note: % of control where 0% means no effect
Target sequence (P43220 whole entry, looked up): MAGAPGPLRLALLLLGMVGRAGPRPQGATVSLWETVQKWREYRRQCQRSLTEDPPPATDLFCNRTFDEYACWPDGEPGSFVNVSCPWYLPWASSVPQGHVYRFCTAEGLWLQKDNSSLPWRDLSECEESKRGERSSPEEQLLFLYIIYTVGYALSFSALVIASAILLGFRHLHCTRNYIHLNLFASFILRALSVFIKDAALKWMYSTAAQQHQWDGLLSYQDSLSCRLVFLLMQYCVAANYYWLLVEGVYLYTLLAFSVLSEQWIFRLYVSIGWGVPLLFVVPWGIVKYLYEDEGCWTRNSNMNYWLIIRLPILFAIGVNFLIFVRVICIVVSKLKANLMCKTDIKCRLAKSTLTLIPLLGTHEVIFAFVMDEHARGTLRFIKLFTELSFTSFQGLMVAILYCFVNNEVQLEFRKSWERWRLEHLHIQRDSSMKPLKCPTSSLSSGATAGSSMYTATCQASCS
GLP-1R inv ag: inverse agonists of human GLP-1 receptor. P43220. HEK293 GLP-1R CRE-luciferase, luminescence, 24 h; GLP-1R form is constitutively active. Potency, µM (doses to about 38.3 µM), for the others: top-dose activity change, negative = inhibition, usual class: inhibitors. hit rate 1.6% among 410,000. AID 624417; note: % is set by controls: 0 for no effect and ±100 for the full control effect; nearly all actives have a fitted effect of over 55% in size
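HEK293 cells stably co-expressing a cAMP-responsive luciferase reporter and constitutively active GLP-1R were seeded, incubated 12 h, then exposed to compounds for 24 h at 37 C. Luminescence was read 12 min after detection reagent; inverse agonists lower signal.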
HEK293 tox: cytotoxicity counter-screen for GLP-1 receptor inverse agonists. HEK293 cAMP-luciferase reporter cells, luminescence, 24 h. Potency, µM (doses to about 38.3 µM), without a hit: top-dose activity change, negative = inhibition, most hits filed as inhibitors. hit rate 0.13% among 410,000. AID 624418;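 note: loss of luciferase light is scored as toxicity; % is set by controls: 0 for no effect and ±100 for the full control effect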
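To flag toxic compounds, the library was rerun on cells for 24 hr at 37 deg C and 5% CO2. Viability-linked luminescence was captured 12 min after adding luciferase detection reagent.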
* = called active by the depositor; [ ] = another dose, or the depositor's remark. Calls come from the whole dose curve; as a rule, active = well fitted curve in the direction sought with a large enough effect; inconclusive = small, poorly fitted or top-dose-only effect, or another doubt; inactive = no such curve, though single readings can be large; an effect the other way counts as inactive or inconclusive. Potency is the fitted concentration of half-maximal effect.

Results for CCOC(=O)C1CCN(C(=O)Cn2c(=O)oc3cc(S(=O)(=O)N4CCC(C)CC4)ccc32)CC1 ?
PTHR1 ag: inactive; GLP-1R inv ag: 16%; HEK293 tox: 6%

Results for COc1ccc(CCNC(=O)c2cc(-c3ccccc3)nc3ccccc23)cc1OC ?
PTHR1 ag: inactive; GLP1R ag: 17%; GLP-1R inv ag: 19%; HEK293 tox: -2%

What do the screens show for `CN(C)c1ccc(C(=S)N2CCN(Cc3ccccc3)CC2)cc1`?
PTHR1 ag: -21%; GLP1R ag: -7%; GLP-1R inv ag: 11µM*; HEK293 tox: -28%

How did COc1ccc(S(=O)(=O)N2CC3CCCN3c3cc(C(F)(F)F)ccc32)cc1 (stereo not given) do in these assays?
PTHR1 ag: inactive; GLP1R ag: -3%; GLP-1R inv ag: 10µM*; HEK293 tox: 19%

Results for Cc1ccc(-c2cc(C(F)F)n3ncc(C(=O)N4CCN(c5ccccn5)CC4)c3n2)cc1 ?
PTHR1 ag: -17%; GLP1R ag: 1%; GLP-1R inv ag: 6.3µM*; HEK293 tox: 5%

What do the screens show for `CCCCC(O)(c1ccc(F)cc1)C(CN1CCOCC1)c1ccc(Cl)cc1` (stereo not given)?
PTHR1 ag: -4%; GLP1R ag: -1%; GLP-1R inv ag: 2.8µM*; HEK293 tox: -17%

What do the screens show for `O=C(CCn1cnc2onc(-c3ccc(F)cc3)c2c1=O)N1CCN(c2cccc(Cl)c2)CC1`?
PTHR1 ag: inactive; GLP-1R inv ag: inconclusive; HEK293 tox: 0%

How did Cc1c(C(=O)N2CCC(C)CC2)c(S(=O)(=O)N2CCN(c3ccc(Cl)cc3)CC2)c(C)n1C do in these assays?
PTHR1 ag: inactive; GLP-1R inv ag: -20%; HEK293 tox: -1%

What do the screens show for `CC(C)Oc1ccccc1C1Nc2ccccc2C(=O)N1c1ccc2c(c1)OCCO2` (stereo not given)?
PTHR1 ag: -18%[57.5 µM]; GLP1R ag: -9%; GLP-1R inv ag: 10µM*; HEK293 tox: 23%

Results for Cc1nn2c(=O)cc(COC(=O)c3ccc(NC(=O)COc4ccc(Cl)cc4)cc3)nc2s1 ?
PTHR1 ag: -15%; GLP-1R inv ag: inconclusive; HEK293 tox: -22%

Results for Cc1c(Cl)cccc1NC(=O)CSc1nc(=O)[nH]c2c1CCCC2 ?
PTHR1 ag: inactive; GLP-1R inv ag: 5%; HEK293 tox: 0%

How did Cc1cccc(-c2nc(CN3CCCC(C(=O)NC4CCCCC4)C3)c(C)o2)c1 (stereo not given) do in these assays?
PTHR1 ag: inconclusive; GLP1R ag: 4%; GLP-1R inv ag: 3.5µM*; HEK293 tox: inconclusive

How did CC(C)c1ccccc1NC(=O)COC(=O)c1c2c(nc3ccccc13)CCN(Cc1ccccc1)C2 do in these assays?
PTHR1 ag: inactive; GLP1R ag: 0%; GLP-1R inv ag: 10µM*; HEK293 tox: 5%

What do the screens show for `CN1CCN(C2Cc3cc(Cl)ccc3Sc3cc(F)ccc32)CC1` (stereo not given)?
PTHR1 ag: inactive; GLP1R ag: 7%; GLP-1R inv ag: 5µM*; HEK293 tox: inconclusive

Results for COCCCNC(=O)c1oc2c(c1C)-c1nn(Cc3ccccc3Cl)cc1CC2 ?
PTHR1 ag: -63%; GLP-1R inv ag: 0%; HEK293 tox: 13%

Results for CNc1sc(C(=O)c2cccs2)c(N)c1-c1nc2ccccc2s1 ?
PTHR1 ag: -8%[57.5 µM]; GLP1R ag: 3%; GLP-1R inv ag: inconclusive; HEK293 tox: inconclusive

Results for O=C(CSc1nnc(COc2ccc(Cl)cc2)o1)N1c2ccccc2CCc2ccccc21 ?
PTHR1 ag: -19%[57.5 µM]; GLP1R ag: -3%; GLP-1R inv ag: 3.5µM*; HEK293 tox: inconclusive

What do the screens show for `O=C(c1ccc(N2CCCC2)c([N+](=O)[O-])c1)N1CCc2ccccc2C1`?
PTHR1 ag: -19%; GLP1R ag: 29%; GLP-1R inv ag: 4.5µM*; HEK293 tox: -35%

What do the screens show for `CC1(c2ccccc2)CC(C)(C)N2C(=O)C3(C(C#N)=C(N)Oc4cc(O)ccc43)c3cccc1c32` (stereo not given)?
PTHR1 ag: -30%; GLP1R ag: -13%; GLP-1R inv ag: 5.6µM*; HEK293 tox: inconclusive

What do the screens show for `O=C(NCc1ccccc1CN1CCCC1)C1CCN(S(=O)(=O)c2ccc(F)c(F)c2)CC1`?
PTHR1 ag: 7%; GLP1R ag: 2%; GLP-1R inv ag: inconclusive; HEK293 tox: 4%

How did Cc1ccc(NC(=O)CN2C(=O)COc3ccc(S(=O)(=O)N4CCCCCC4)cc32)c(C)c1 do in these assays?
PTHR1 ag: 7%; GLP-1R inv ag: -15%; HEK293 tox: 3%

Results for Cc1ccccc1N=Nc1c(O)[nH]c2ccccc12 ?
PTHR1 ag: inactive; GLP1R ag: -1%; GLP-1R inv ag: 3%; HEK293 tox: 6%

Results for CC1CN(C(=O)CCC(=O)NCc2ccc(F)cc2)c2cc(Cl)ccc2O1 (stereo not given) ?
PTHR1 ag: 24%; GLP-1R inv ag: 2%; HEK293 tox: 3%

What do the screens show for `CCCN(CC(=O)Nc1ccccc1OC)C(=O)c1cc(-c2cccs2)nn1-c1ccccc1`?
PTHR1 ag: -11%; GLP1R ag: 4%; GLP-1R inv ag: 11µM*; HEK293 tox: 10%

What do the screens show for `Cc1ccc(C(=O)N2CCN(Cc3ccc4c(c3)OCO4)CC2)c(Cl)c1`?
PTHR1 ag: -27%; GLP1R ag: 8%; GLP-1R inv ag: 6.3µM*; HEK293 tox: 8%

How did CCOc1ccc(NS(=O)(=O)c2cccc(C(=O)NCC3(N(C)C)CCCCC3)c2)cc1 do in these assays?
PTHR1 ag: -1%; GLP1R ag: 1%; GLP-1R inv ag: 10µM*; HEK293 tox: -11%

How did CC(NC(=O)c1ccc(-c2ccccc2)cc1)C(c1ccccc1)N1CCOCC1 (stereo not given) do in these assays?
PTHR1 ag: -9%; GLP1R ag: 7%; GLP-1R inv ag: 2µM*; HEK293 tox: -16%

How did Cc1ccc(CSc2cn(CC(=O)N3CCCCCC3)c3ccccc23)cc1 do in these assays?
PTHR1 ag: -28%; GLP-1R inv ag: 10µM*; HEK293 tox: 0%

How did O=C(N[C@H]1CCC(=O)N([C@H](CSc2ccccc2)Cc2ccccc2)CC1)OCc1ccccc1 do in these assays?
PTHR1 ag: -12%; GLP1R ag: 6%; GLP-1R inv ag: inconclusive; HEK293 tox: 3%

What do the screens show for `O=C(COc1ccc2c(c1)C(=O)CC1(CCCCC1)O2)NCc1ccccc1`?
PTHR1 ag: inactive; GLP1R ag: 9%; GLP-1R inv ag: 11µM*; HEK293 tox: 11%

What do the screens show for `Cc1cc(C)c2c(C)c(C(=O)N3CCC(c4nc5ccccc5s4)CC3)oc2c1`?
PTHR1 ag: inactive; GLP-1R inv ag: inconclusive; HEK293 tox: -9%

What do the screens show for `O=C(CCCN1C(=O)/C(=C/c2ccccc2)SC1=S)N1CCOCC1`?
PTHR1 ag: -20%; GLP1R ag: 3%; GLP-1R inv ag: 8.9µM*; HEK293 tox: inconclusive
